# IMPase cell inh: qHTS Assay for Identifying the Cell-Membrane Permeable IMPase Inhibitors; AID 901, 2007; 120,000 tested, under 10 active; inhibition (IP1 accumulation), % at 46.1 µM; Inositol monophosphatase 1 (Rattus norvegicus), P97697; CHO-M1 cells, IP1 accumulation, HTRF TR-FRET ratio; active means well fitted curve in the direction sought with a large enough effect in the signal ratio, not every such curve was filed as active; inconclusive means small, poorly fitted or top-dose-only effect, or a change in a side signal; inactive means no such curve, though single readings can be large or run the other way; the % refers to the signal ratio;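 further: cells stimulated with carbachol in lithium chloride buffer; plate controls were DMSO basal wells for no effect and reference inhibitor wells for full effect; higher means more IMPase inhibition seen as more IP1 and lower FRET ratio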
#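 Measured: the HTRF emission ratio (665/620 nm) plus the 620 nm donor channel, each fitted to the Hill equation to give AC50. Cells were CHO-M1 given compounds up to 46 uM and a 30 min carbachol stimulation at 37C.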
# HPGD block: qHTS Assay for Inhibitors of HPGD (15-Hydroxyprostaglandin Dehydrogenase). 4.3% of 150,000 active. purified HPGD, NADH fluorescence kinetic, PGE2 substrate. Potency, µM, for the others: top-dose activity change, negative = inhibition, most hits filed as inhibitors. 15-hydroxyprostaglandin dehydrogenase [NAD(+)] (Homo sapiens), P15428; further: potency means the concentration at half of the fitted maximal effect
# Target sequence (P15428 whole entry, looked up): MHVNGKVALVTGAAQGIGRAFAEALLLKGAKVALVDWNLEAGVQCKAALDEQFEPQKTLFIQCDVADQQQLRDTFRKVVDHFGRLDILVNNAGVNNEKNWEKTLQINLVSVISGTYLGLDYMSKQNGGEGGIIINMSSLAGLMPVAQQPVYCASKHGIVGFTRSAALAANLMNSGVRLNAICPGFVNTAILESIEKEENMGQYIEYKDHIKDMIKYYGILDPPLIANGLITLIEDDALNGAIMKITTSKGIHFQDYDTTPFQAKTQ
#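 NADH formation kinetics: reaction with 30 uM PGE2 and 1 mM NAD+ (final), 20 nM enzyme, Tris-HCl pH 8 with Tween 20, after 15 min compound preincubation at room temperature. Fluorescence change, last versus first of five reads.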
# ALDH1A1 block: qHTS Assay for Inhibitors of Aldehyde Dehydrogenase 1 (ALDH1A1); Potency, µM (top dose mostly 75.3 µM), without a hit: at the top dose activity, negative = inhibition, usual class: inhibitors; Purified ALDH1A1, NADH fluorescence, propionaldehyde substrate; 7.3% of 220,000 active;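 further: potency means the concentration at half of the fitted maximal effect; plate controls were no enzyme wells and a reference inhibitor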
# Target sequence (P00352 whole entry, looked up): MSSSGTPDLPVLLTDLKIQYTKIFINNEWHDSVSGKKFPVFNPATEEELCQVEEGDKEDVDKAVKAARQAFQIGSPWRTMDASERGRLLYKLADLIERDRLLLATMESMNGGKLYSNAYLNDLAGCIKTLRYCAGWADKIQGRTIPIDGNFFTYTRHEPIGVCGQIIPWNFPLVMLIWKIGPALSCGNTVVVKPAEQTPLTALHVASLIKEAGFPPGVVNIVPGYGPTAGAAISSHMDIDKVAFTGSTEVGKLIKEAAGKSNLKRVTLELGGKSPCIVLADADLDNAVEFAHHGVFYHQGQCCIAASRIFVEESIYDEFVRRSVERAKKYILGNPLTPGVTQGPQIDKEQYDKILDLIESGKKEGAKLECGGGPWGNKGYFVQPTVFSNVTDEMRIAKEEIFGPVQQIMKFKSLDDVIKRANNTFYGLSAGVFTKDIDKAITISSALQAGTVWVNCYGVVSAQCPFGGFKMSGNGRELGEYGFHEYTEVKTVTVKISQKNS
# IMPase Li inh: qHTS Assay for Identifying the Cell-Membrane Permeable IMPase Inhibitors: Potentiation with Lithium; AID 1457, 2008; CHO-M1 cells, IP1 TR-FRET (IP-One), carbachol + lithium; Potency, µM (top dose mostly 59.4 µM), inactives show at the highest dose activity, negative = IMPase inhibition, usual class: inhibitors; 0.35% of 210,000 active; active means well fitted curve in the direction sought with a large enough effect; inconclusive means small, poorly fitted or top-dose-only effect, or another doubt; inactive means no such curve, though single readings can be large; an effect the other way counts as inactive or inconclusive;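 further: IP1 builds up when IMPase is blocked and the TR-FRET signal falls; potency means the concentration at half of the fitted maximal effect; plate controls were basal vehicle for no effect and high inhibitor control for full effect; nearly all actives have a fitted effect of over 50% in size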
#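 Concentration–response in CHO-M1 cells, lithium-potentiated; 30 min at 37C. IP1 detected by competitive TR-FRET after 10 min lysis at RT. Hill-fitted AC50.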
# PNC assembly inh: High Content Assay for Compounds that inhibit the Assembly of the Perinucleolar Compartment; PC3M PTB-GFP, PNC prevalence imaging, 16 h; stronger effect = lower value; 3.1% of 140,000 active; AID 2417, 2010; activity change (PNC), negative = inhibition, % at 10 µM;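 active means readout at or below -70, meaning at least 70% loss of cells showing the perinucleolar compartment, a nuclear body marking cancer cells; inconclusive means readout between -30 and a set limit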;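 further: plate controls were DMSO wells for no effect and camptothecin positive control wells for full effect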
#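 Compounds are pinned in duplicate onto adhered PC3M cells stably expressing GFP-tagged PTB and incubated 16 h at 37 C. Cells are then fixed, nuclei stained with Hoechst, and PNC-positive cells counted.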
# ALOX12 inhib: qHTS Assay for Inhibitors of 12-hLO (12-human lipoxygenase); Potency, µM (top dose mostly 57.1 µM), for inactives: top-dose activity change, negative = inhibition, most hits filed as inhibitors; purified 12-hLO, xylenol orange hydroperoxide absorbance; 0.12% of 150,000 active; Polyunsaturated fatty acid lipoxygenase ALOX12 (Homo sapiens), P18054; active means well fitted curve in the direction sought with a large enough effect; inconclusive means small, poorly fitted or top-dose-only effect, or another doubt; inactive means no such curve, though single readings can be large; an effect the other way counts as inactive or inconclusive; further: potency means the concentration at half of the fitted maximal effect; nearly all actives have a fitted effect of over 55% in size
#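 Xylenol orange chromogenic assay: hydroperoxide from 12hLO oxidises Fe(II), giving red-shifted Fe(III)-XO absorbance. Conditions: 150 nM enzyme, 40 uM arachidonic acid, 25 mM Hepes pH 7.0, 0.01% Triton X-100, 30 min, room temperature.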
# Starred values were filed as active, the others as inactive; ? = inconclusive; · = no result shown; [ ] = dose if it differs, or a comment. Only some compounds are listed: those with a hit (about 11% of all), similar ones and a draw of the others. Unless noted, the call rests on the fitted dose curve; in most records, active means well fitted inhibition curve with a large enough effect (not every such curve was filed as active); inconclusive means small, poorly fitted or top-dose-only effect, or another doubt; inactive means no such curve, though single readings can be large or run the other way. Unless noted, on the % scale 0 is the no-effect control and ±100 the full control effect.
SMILES,IMPase cell inh,HPGD block,ALDH1A1 block,IMPase Li inh,PNC assembly inh,ALOX12 inhib
Cc1ccc(OC(=O)COc2ccccc2C)c(-n2nc3ccccc3n2)c1,16,?,32µM*,6%,8,3%
CN(C)c1ccc(NC(=O)CSc2nc(N)c(C(=O)Nc3ccc(N(C)C)cc3)s2)cc1,?,-9%,25µM*,21%[38.3 µM],-2,0%
Cc1ccc(CC(=O)NCc2ccc(Cl)cc2)cc1,·,·,?,5%,·,·
CCN1CCc2nc(N)oc2CC1,2,-20%,4%,2%,·,2%
CSc1ccccc1NC(=O)CN(C)CC(=O)NCc1ccccc1,·,·,0.2µM*,3%,·,·
Cc1ccccc1C(=O)c1c[nH]c(C(=O)N=CN(C)C)c1,·,·,?,1%,·,·
COC(=O)NC(/C(C(=O)OC)=C(\C)NCc1ccccc1)c1ccco1 (stereo not given),·,·,18%[13.5 µM],·,·,·
CN1CCN(CC2(O)CCN(S(=O)(=O)c3ccc(Cl)cc3)CC2)CC1,·,·,11%,-2%,·,·
CCOC(=O)/C(=C\C=C1/Sc2ccccc2N1CC)C(C)=O,·,-13%,-3%,13%,8,-3%
CCOC(=O)c1c(N)sc(C(=O)N2CCCC2)c1C,1,?,-8%,-5%[38.3 µM],?,-2%
CCOC(=O)CNC(=O)CSc1nc(-c2ccc(OC)cc2)ns1,·,·,?,8%,·,·
C[C@@H]1CC[C@H]2[C@H](C)[C@H]3CC[C@H]4C5[C@@H](O)CC6=CC(=O)CC[C@]6(C)[C@H]5C[C@H]4C3C(=O)N2C1 (stereo not given in full),·,-2%,17%,17%,·,·
O=C(Cn1c(NCCCO)nc2ccccc21)c1cccc(Br)c1,-9,-25%,28µM*,13%[38.3 µM],27,-2%
CCCCn1nnnc1SCC(=O)Nc1ccc2c(c1)OCCO2,4,-8%,4.5µM*,-1%[38.3 µM],33,-4%
CCOC(=O)c1nnn(C(CC)C(=O)Nc2c(C)cccc2C)c1C(=O)OCC (stereo not given),3,·,·,·,·,·
COc1ccc2c(c1)C(C)=CC(C)(C)N2S(=O)(=O)c1ccc(Br)cc1,·,·,15%,20%,·,·
O=C1OC(c2ccc(F)cc2)=C/C1=C\c1ccc([N+](=O)[O-])o1,·,·,20µM*,3%,·,·
Cc1ccc(S(=O)(=O)Nc2cccc(Oc3cnccn3)c2)cc1,·,·,7.9µM*,17%,·,·
CCOC(=O)c1c(C)cc(O)cc1O,·,-29%,4%,-1%,·,-1%
O=C(CCSc1ccccc1)NC1CCCC1,-6,14µM*,-4%,17%[38.3 µM],17,11%
C=CCn1c(SCC(=O)c2ccc(Cl)s2)nc2ccccc2c1=O,0,-13%,13%,11%[38.3 µM],23,4%
COC(=O)C1OC(=O)C2OC23[C@]2(C)C(O)CC4C(C)(C)C(OC(C)=O)CC(OC(C)=O)[C@@]4(C)C2CC[C@@]13C (stereo not given in full),·,-7%,-1%,9%,·,-1%
Cc1cccnc1N(C(=O)Nc1cccc(Cl)c1)C1=NCC(C)(C)S1,·,-12%,15%,-1%,-27,-4%
O=C(NCCOC12CC3CC(CC(C3)C1)C2)c1cccc(Br)c1,11,-9%,7.1µM*,-14%[38.3 µM],-19,-3%
CCOC(=O)Cc1csc(SCC(=O)NC2CCCC(C)C2C)n1 (stereo not given),10,25µM*,?,15%,?,2%
SMILES,IMPase cell inh,HPGD block,ALDH1A1 block,IMPase Li inh,PNC assembly inh,ALOX12 inhib
CCC12C=C(/C=C/c3ccccc3)C(CC)(C1)C(c1ccccc1)CC2=O (stereo not given),·,·,11%[13.5 µM],·,·,·
CCOC(=O)c1c(C)oc2c1c(C(c1cccnc1)N1CCOCC1)c(O)c1ccccc12 (stereo not given),10,22µM*,7.1µM*,11%[38.3 µM],23,?
O=S(=O)(NC1c2cccc3cccc(c23)C1N1CCNCC1)c1ccc(Cl)cc1 (stereo not given),·,·,-7%,16%,·,·
CCCCOC(=O)Cn1c(=O)c2c(nc3n2CCCCN3c2ccc(C)cc2)n(C)c1=O,-11,-15%,?,3%[38.3 µM],-127*,-17%
COCCCn1c(SCC(=O)Nc2ccc(C(=O)OC)cc2)nc2ccccc2c1=O,-6,-15%,?,7%[38.3 µM],-117*,-18%
COc1ccccc1-c1nc(-c2ccccn2)no1,-3,-23%,-10%,-4%[38.3 µM],-5,1%
CCCCc1ccc(-c2nc(-c3ccncc3)no2)cc1,7,-12%,6.3µM*,20%[38.3 µM],30,2%
Cc1cnc(NC(=O)Cc2c[nH]c3ccccc23)s1,-3,·,25µM*,·,18,-5%
O=C(c1ccc(CNS(=O)(=O)c2cccc(C(F)(F)F)c2)cc1)N1CCOCC1,?,14µM*,?,37%[38.3 µM],23,-1%
O=C(C1=C(O)C(=O)N(Cc2ccco2)C1c1cccnc1)c1cc2ccccc2o1 (stereo not given),?,-9%,14µM*,8.9µM*,37,-9%
N#Cc1c(-c2ccccc2F)cc(-c2cccnc2)nc1N,·,?,?,-1%,-96*,-1%
CCCCC#Cc1ccccc1CC(=O)Nc1ccccc1,·,-7%,-2%,15%,-119*,-4%
Cc1ccc(S(=O)(=O)Nc2cccc(Cl)c2)cc1NC(=O)c1cccnc1,·,·,14%,-1%,·,·
Fc1ccc(Nc2ncncc2-c2ccccc2C(F)(F)F)cc1,·,·,?,28%,·,·
COc1cccc(CNC(=O)CCl)c1,5,-22%,7.1µM*,-7%,?,0%
NC(=O)Cc1ccc(C(=O)c2ccc(F)cc2)s1,·,·,3%,-8%,·,·
CC(C)OC(=O)c1ccc(NC(=O)Cn2c(-c3nonc3N)nc3ccccc32)cc1,18,-6%,22µM*,15%,0,3%
COc1ccc(NCc2c(O)ccc3ccccc23)cc1,·,-8%,1.6µM*,1%,·,?
O=C(NCCCCNC(=O)c1cccs1)c1cccs1,·,-14%,2%,-2%,-114*,2%
C=CCn1c(COc2ccc3c(c2)CCCC3)nnc1SCC(=O)Nc1cccc(SC)c1,3,-20%,-12%,-11%[38.3 µM],?,-14%
C=CCNC(=O)CSc1nc2cc(C(=O)OCC)ccc2n1CC,0,25µM*,-5%,8%[38.3 µM],?,1%
CC(=O)N1C(=O)/C(=C2\SC(=S)N(NS(=O)(=O)c3ccc(C)cc3)C2=O)c2ccccc21,·,·,13µM*,2%,·,·
COc1ccccc1NC(=O)Cn1c2ccccc2c2nc3n(c(=O)c21)CCS3,·,·,-13%,-6%,·,·

# High-throughput results as filed in PubChem.
